SMILES strings stand for the structures. This is part of a sample that, as a whole, favours compounds with a hit. Of some 83,000 tested, about 20% had one in any assay.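 Note: values are percent growth. 100 is the growth of untreated cells, values between 100 and 0 indicate rising inhibition; between -100 and 0 indicates cell death.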 Values without a mark were called inactive. The source made the active and inactive calls. The calls were made as follows: active = growth percent below 10; inactive = the rest.

The test has as its system HL-60(TB) leukemia. The test is described as follows: NCI-60 one-dose screen, 48 h (100 = growth as untreated, 0 = no growth, -100 = all killed). As to conditions: 10 µM unless noted.
For the compound `O=C1c2cccc3c(-c4ccc(-c5nc6c7ccccc7c7ccccc7c6[nH]5)cc4)ccc(c23)C(=O)N1CCN1CCNCC1`, the growth was 82.5%.

Take `COc1cccc(-c2nn(-c3ccccc3)cc2-c2ccnc(NCCCN)c2)c1`: the growth was 39.6%.

Consider `CCN1CCN(CCNc2nccc(-c3c(-c4ccc(F)c(O)c4)nc4occn34)n2)S1(=O)=O`, for which the growth is 1.1% (active).

As to `CC(C)CNc1nc(N=[N+]=[N-])nc(NCC(C)C)n1`, the growth is 48.9% [100 µM].

As to `S=C1SCC(c2ccccc2)S1` (stereo not drawn), the growth was 108%.

For `O=C1c2ccccc2OC=C(c2ccccc2)N1CCCCNc1ccc(S(=O)(=O)Nc2ncccn2)cc1`, the growth is 73.1%.

Turning to `O=S(=O)(Nc1ccsc1-c1nc(-c2ccccc2)no1)c1cc(Cl)cc(Cl)c1`, the growth is 119%.

For `CCCN(CCC)C(=O)[C@H](CC)[C@@H]1CC[C@@H](C)[C@@H]([C@H](C)[C@@H](O)[C@@H](C)C(=O)[C@H](CC)C2O[C@]3(C=C[C@@H](O)[C@]4(CC[C@@](C)([C@H]5CC[C@](O)(CC)[C@H](C)O5)O4)O3)[C@H](C)C[C@@H]2C)O1` (stereo partly drawn), the growth is -47.7% (active).

As to `NC(=O)c1nc2c([nH]c1=O)CCCC2`, the growth was 101%.

For the compound `CC1(C)CC([P+](c2ccccc2)(c2ccccc2)c2ccccc2)=NN1`, the growth is -49.2% (active).

With `c1ccc2[nH]c(Cc3nc4ccccc4[nH]3)nc2c1`, the growth was 75.6%.

In the case of `O=C(O)COc1ccc([N+](=O)[O-])cc1Cl`, the growth was 108%.

`CCCCC[C@H]1C/C=C2/C(=O)C=C[C@@H]2C/C=C\CCCC(=O)O[C@@H](CCCCC)C/C=C2/C(=O)C=C[C@@H]2C/C=C\CCCC(=O)O1`: the growth is -47.6% (active).
